Experimental data from PubChem BioAssay AID1159580 (chemical genetic matrix, 2015).
“And” between values parts separate entries of the source, which are not always exact repeats. Identical values can stand only once. Among all 5,500 compounds or so, about 2,000 (36%) were called active. Inconclusive results (about 18%) are left out. No stated cut-off is given here; in the data, active means normalized growth mostly below about 0.91 (no sharp cut-off); inconclusive means no clear call, values can overlap the other calls; inactive means mostly above about 0.92. The list shows a part of the results.

Experiment: chemical genetic growth profiling, strain panel (AID 1159580);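 further: tested at 20 µM; growth read once vehicle control cultures reached saturation at 30 °C; 1 = growth at the plate median or of vehicle wells; lower values mean less growth of the strain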
Details: S. cerevisiae deletion strains, growth OD

Measured: normalized growth

CN[C@@H]1[C@H](O)[C@H](NC)[C@H]2O[C@@]3(O)C(=O)C[C@@H](C)O[C@H]3O[C@@H]2[C@H]1O
inactive: locus YAL013W, strain DEP1, active compounds read low 1.01 | locus YAL021C, strain ccr4, active compounds read low 0.982 | locus YAL026C, strain drs2, active compounds read low 1 | locus YAL030W, strain snc1, active compounds read low 1 | locus YBL061C, strain skt5, active compounds read low 1.01 | locus YBR009C, strain hhf1, active compounds read low 0.976 | locus YBR021W, strain FUR4, active compounds read low 0.997 | locus YBR023C, strain chs3, active compounds read low 1 | locus YBR171W, strain sec66, active compounds read low 1.01 | locus YBR229C, strain ROT2, active compounds read low 1.01 | locus YBR231C, strain swc5, active compounds read low 1.01 | locus YBR279W, strain paf1, active compounds read low 0.988 | locus YCL011C, strain gbp2, active compounds read low 0.991 | locus YCL016C, strain dcc1, active compounds read low 0.984 | locus YCL029C, strain bik1, active compounds read low 1.03 | locus YCL061C, strain MRC1, active compounds read low 1.02 | locus YCL069W, strain vba3, active compounds read low 1 | locus YCR088W, strain abp1, active compounds read low 1 | locus YDL005C, strain med2, active compounds read low 1 | locus YDL035C, strain GPR1, active compounds read low 1.02 | locus YDL040C, strain nat1, active compounds read low 1.01 | locus YDL074C, strain BRE1, active compounds read low 1.02 | locus YDL101C, strain DUN1, active compounds read low 1.02 | locus YDL134C, strain PPH21, active compounds read low 1.01 | locus YDL185W, strain tfp1, active compounds read low 1.02 | locus YDL192W, strain arf1, active compounds read low 1.02 | locus YDR001C, strain nth1, active compounds read low 0.997 | locus YDR069C, strain doa4, active compounds read low 1.02 | locus YDR101C, strain arx1, active compounds read low 1.02 | locus YDR137W, strain rgp1, active compounds read low 0.989 | locus YDR150W, strain NUM1, active compounds read low 1.01 | locus YDR159W, strain sac3, active compounds read low 0.969 | locus YDR162C, strain NBP2, active compounds read low 1.03 | locus YDR195W, strain ref2 0.99 | locus YDR297W, strain sur2, active compounds read low 1 | locus YDR318W, strain mcm21, active compounds read low 1.03 | locus YDR334W, strain swr1, active compounds read low 1 | locus YDR335W, strain msn5, active compounds read low 1 | locus YDR388W, active compounds read low 1.02 | locus YDR392W, strain spt3, active compounds read low 0.956 | locus YDR502C, strain sam2, active compounds read low 1.02 | locus YEL003W, strain gim4, active compounds read low 1 | locus YEL037C, strain rad23, active compounds read low 0.998 | locus YEL061C, strain CIN8 (second series), active compounds read low 0.991 | locus YEL061C, strain CIN8, active compounds read low 1.01 | locus YER015W, strain faa2, active compounds read low 1 | locus YER016W, strain bim1, active compounds read low 0.974 | locus YER110C, active compounds read low 1.03 | locus YER111C, strain swi4, active compounds read low 1.01 | locus YER155C, strain BEM2 (second series), active compounds read low 1.04 | locus YER155C, strain BEM2, active compounds read low 1.01 | locus YER167W, strain BCK2, active compounds read low 1.02 | locus YFR010W, strain ubp6, active compounds read low 1.02 | locus YGL078C, strain dbp3, active compounds read low 1.02 | locus YGL086W, strain mad1, active compounds read low 1.02 | locus YGL167C, strain pmr1, active compounds read low 1.02 | locus YGL173C, strain kem1, active compounds read low 1.03 | locus YGL227W, strain vid30, active compounds read low 1.01 | locus YGL240W, strain doc1, active compounds read low 1.03 | locus YGL248W, strain PDE1, active compounds read low 1.02 | locus YGL253W, strain hxk2, active compounds read low 0.973 | locus YGR078C, strain PAC10, active compounds read low 1.02 | locus YGR135W, strain pre9, active compounds read low 1.02 | locus YGR229C, strain SMI1, active compounds read low 1.02 | locus YGR252W, strain gcn5, active compounds read low 1.01 | locus YHR013C, strain ard1, active compounds read low 0.993 | locus YHR027C, strain rpn1, active compounds read low 0.993 | locus YHR030C, strain SLT2, active compounds read low 1.02 and 0.968 | locus YHR079C, strain IRE1 (second series), active compounds read low 1.03 | locus YHR079C, strain IRE1, active compounds read low 0.953 | locus YHR094C, strain hxt1, active compounds read low 1.02 | locus YHR129C, strain ARP1, active compounds read low 1.01 | locus YHR142W, strain chs7, active compounds read low 0.995 | locus YHR200W, strain rpn10, active compounds read low 1 | locus YIL066C, strain RNR3, active compounds read low 1.01 | locus YIL073C, strain SPO22, active compounds read low 1.04 | locus YIL125W, strain kgd1, active compounds read low 1.01 | locus YIR030C, strain dcg1, active compounds read low 1.02 | locus YJL092W, strain hpr5, active compounds read low 1.01 | locus YJL095W, strain BCK1 (second series), active compounds read low 1.01 | locus YJL095W, strain BCK1, active compounds read low 1.02 and 0.984 | locus YJL115W, strain asf1, active compounds read low 0.998 | locus YJL129C, strain trk1, active compounds read low 1.01 | locus YJL134W, strain LCB3, active compounds read low 1.01 | locus YJL154C, strain vps35, active compounds read low 0.991 | locus YJL164C, strain tpk1, active compounds read low 0.987 | locus YJL166W, strain qcr8, active compounds read low 1.02 | locus YJL168C, strain set2, active compounds read low 1.02 | locus YJL187C, strain SWE1 (second series), active compounds read low 1.02 | locus YJR043C, strain POL32, active compounds read low 1.01 | locus YJR066W, strain TOR1, active compounds read low 0.977
